Results on ten molecules are retold here after PubChem BioAssay.

Results filed as inconclusive are left out. Active and inactive are the calls of the source.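 The calls were made as follows, unless noted: active = Her2 level under about 52% in both replicate screens, with viability over 70% of control (limit read from the data); inconclusive = Her2 under the limit in one screen only, or viability under 70%; inactive = Her2 level above the set limit.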

A short description of test [1]: Her2 expression decrease, cell viability multiplex – SKBR3 breast tumor cells, AlphaScreen, ATP viability, primary screen (AID 461).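 As to Her2 level: lower value means less Her2 protein in the cells.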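 As to viability: percent of carrier control wells set as 100% viability.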 The note with it: SKBR3 Her2 protein level, 18-24 h, measured here: SKBR3 viability, ATP luminescence, at 10 µM.
Test [2] deals with Receptor tyrosine-protein kinase erbB-2 (Homo sapiens) (UniProt P04626). Described as above. Conditions: 18-24 h, at 10 µM, stronger effect = lower value.
Sequence of Receptor tyrosine-protein kinase erbB-2 (Homo sapiens) (P04626 whole entry, looked up): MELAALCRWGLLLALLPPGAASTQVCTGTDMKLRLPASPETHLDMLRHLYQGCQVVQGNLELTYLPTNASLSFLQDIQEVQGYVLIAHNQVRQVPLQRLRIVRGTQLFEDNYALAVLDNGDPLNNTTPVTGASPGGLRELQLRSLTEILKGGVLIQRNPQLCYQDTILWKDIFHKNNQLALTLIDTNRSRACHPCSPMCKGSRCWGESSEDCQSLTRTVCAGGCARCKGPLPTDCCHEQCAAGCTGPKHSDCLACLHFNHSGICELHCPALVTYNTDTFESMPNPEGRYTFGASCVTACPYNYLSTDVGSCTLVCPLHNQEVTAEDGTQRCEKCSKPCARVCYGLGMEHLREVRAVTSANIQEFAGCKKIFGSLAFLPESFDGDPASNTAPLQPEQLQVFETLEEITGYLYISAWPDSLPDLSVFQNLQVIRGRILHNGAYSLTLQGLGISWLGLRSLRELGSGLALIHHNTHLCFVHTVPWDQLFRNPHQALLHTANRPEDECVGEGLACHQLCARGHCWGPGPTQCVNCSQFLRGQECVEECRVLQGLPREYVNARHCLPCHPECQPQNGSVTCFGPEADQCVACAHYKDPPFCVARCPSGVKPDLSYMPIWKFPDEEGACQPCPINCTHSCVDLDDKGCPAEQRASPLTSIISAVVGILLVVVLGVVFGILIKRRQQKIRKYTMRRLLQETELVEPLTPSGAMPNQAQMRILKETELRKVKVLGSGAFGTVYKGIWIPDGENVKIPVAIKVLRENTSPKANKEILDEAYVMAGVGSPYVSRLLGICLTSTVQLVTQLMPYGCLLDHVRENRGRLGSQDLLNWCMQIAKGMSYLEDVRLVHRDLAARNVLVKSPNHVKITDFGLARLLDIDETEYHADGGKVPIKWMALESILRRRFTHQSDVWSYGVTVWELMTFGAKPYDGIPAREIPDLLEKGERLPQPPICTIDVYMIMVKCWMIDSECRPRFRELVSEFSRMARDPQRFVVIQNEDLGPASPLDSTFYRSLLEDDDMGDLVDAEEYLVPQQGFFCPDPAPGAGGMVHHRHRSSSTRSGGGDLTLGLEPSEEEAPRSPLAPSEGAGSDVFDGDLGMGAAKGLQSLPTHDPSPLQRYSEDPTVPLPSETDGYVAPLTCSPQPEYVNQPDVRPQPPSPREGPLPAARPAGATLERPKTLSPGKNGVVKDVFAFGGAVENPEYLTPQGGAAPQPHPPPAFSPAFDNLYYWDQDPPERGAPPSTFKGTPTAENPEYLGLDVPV
The nature of test [3]: reduced viability of SK-BR-3 breast cancer cells – cell-based, 24 h, human, pilot screen (AID 572;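 active = viability at or below 10% of carrier control in both of two separate runs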;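 also: compound exposure lasted between 18 and 24 h rather than exactly 24 h; 100% = carrier-treated control wells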). The note with it: SK-BR-3 viability, CellTiter-Glo luminescence, at 10 µM, stronger effect = lower value.
Test [4] in a line: HUVEC growth inhibition – cell-based, human, primary screen (AID 575;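 active = viability at or below 30% in both replicate assays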;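 also: 100% = median of untreated cell wells with 0.1% DMSO on each plate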). Conditions: HUVEC proliferation, CellTiter-Glo luminescence, 72 h; at 10 µM; stronger effect = lower value.
Test [5] can be described thus: H69AR cell proliferation blockers – human, duplicate replicates, primary screen (AID 580;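 active = viability at or under a set limit in both replicates, limit being median viability minus 3 SD, cut at about 48% in these data, passing the limit was not always enough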;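 also: 100% = mean luminescence of untreated wells and 0% = no signal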). Conditions: H69AR lung tumor cells viability, ATP luminescence, 72 h; at 10 µM; stronger effect = lower value.
Test [6] in a line: MRP1 drug-resistance reversers in H69AR cells – cell-based, doxorubicin co-treatment, pilot screen (AID 601;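 active = viability loss from added drug above about 55%, and viability with drug at most 40%, in both replicates, limit read from the data, passing the limit was not always enough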). The note with it: CellTiter-Glo, 72 h, at 10 µM; for differential viability (reversal): stronger effect = higher value.
Test [7] in a line: yeast transport mutant growth inhibition pilot in 384-well plates, post-Golgi transport modulator project (AID 636; in the data active = inhibition above about 31%). Conditions: absorbance 615 nm, about 18 h, stronger effect = higher value.
Test [8] is described as follows: growth suppression of yeast trafficking mutant, preliminary HTS, modulators of trafficking downstream of Golgi apparatus project, 1536-format plate, OD 615 nm (AID 637; in the data active = inhibition above about 30%). The note with it: yeast transport mutant growth, absorbance 615 nm, 18 h; stronger effect = higher value.
Test [9] in a line: S. cerevisiae growth inhibition in permissive medium (OD615), pilot counter-assay for S. cerevisiae lifespan shortening project, permissive growth control (AID 705;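 active = growth inhibition above 25% in both replicates, a cutoff set 3 SD above the mean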). Conditions: OD615, 24 h, at 10 µM, stronger effect = higher value.
A short description of test [10]: S. cerevisiae growth inhibition in restrictive medium, OD615, pilot screen, restrictive growth control, yeast lifespan reduction project (AID 706;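 active = growth inhibition above a set limit, 3 SD over mean compound inhibition, in both replicates, cut at about 43% in these data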;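 also: modified DeaD lifespan yeast strain shifted to restrictive glucose medium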). The note with it: OD615, 48 h, at 10 µM, stronger effect = higher value.
Test [11] in a line: doxorubicin toxicity protection in MRP-1 cells – H69AR cells, CellTiter-Glo, duplicate, MRP-1 activator project, pilot screen (AID 807;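 active = viability increase at or above a cutoff of the median across tested compounds plus 3 SD, cut at about 8.5% in these data, passing the limit was not always enough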;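 also: compound pretreatment 18-22 h then 72 h combined with doxorubicin; 0% = doxorubicin alone and 100% = vehicle without doxorubicin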). Conditions: H69AR viability with doxorubicin, CellTiter-Glo luminescence; at 10 µM; stronger effect = higher value.
The nature of test [12]: viability of HCT116 without oncogenic beta-catenin – human colon tumor cells, pilot screen (AID 823;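 active = cell viability at or below a set limit in both duplicate runs, the limit being the all-compound median minus 4 SD, cut at about 23% in these data, passing the limit was not always enough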;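 also: 0% = wells killed by 20 µM Hyamine and 100% = untreated DMSO cell wells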). The note with it: HCT116 beta-catenin knockout viability, CellTiter-Glo, 60 h; at 10 µM; stronger effect = lower value.
Test [13] in a line: viability of PTEN-null HCT116 cells – cell-based, HCT116 clonal line, CellTiter-Glo, pilot screen (AID 824;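 active = viability at or below 27.92% in each of two runs, the all-compound median minus 4 SD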;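 also: 0% = 20 µM Hyamine control and 100% = vehicle cell control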). Conditions: HCT116 PTEN-deleted viability, 60 h, at 10 µM, stronger effect = lower value.
A short description of test [14]: RAM pathway blockade in budding yeast – dse1pr::URA3 reporter, 5-FOA selection, pilot screen (AID 869;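 active = inhibition over a set limit, the all-compound mean plus 3 SD, in both replicate runs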;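 also: 0% = DMSO wells with no growth and 100% = 10 µM 1-NA-PP1 with full growth; RAM network block rescues cells from 5-FOA so hits raise OD615 growth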). The note with it: S. cerevisiae dse1pr::URA3 5-FOA growth, OD615, 2 d; at 10 µM; stronger effect = higher value; strain carries analog-sensitive mutant Cbk1 kinase.
Test [15] in a line: RAM signaling pathway blockade in yeast – S. cerevisiae, Pdr1DBD-CYC8 efflux-inhibited sensitized strain, primary screen (AID 1298;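 active = RAM network inhibition above 8.4% in each of two replicates, 3 SD over the compound average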;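 also: 0% = DMSO untreated cells without growth and 100% = 10 µM 1-NA-PP1 full growth; higher means more yeast growth rescued from 5-FOA killing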). The note with it: S. cerevisiae cbk1-as DSE1-URA3 strain, 5-FOA growth OD615, 2 d; at 50 µM; stronger effect = higher value.
[16] abbreviates: H69AR cells + 2 uM doxorubicin, measured here: viability with 2 uM doxorubicin, stronger effect = lower value.
Setting [17] is: H69AR cells, compound alone cytotoxicity.

Turning to `COc1cccc(C2=NOC(C(=O)N3CCc4ccccc4C3)C2)c1` (stereo not given), the viability in test [1] is 87%; in test [3], 87% (inactive); in [4], 92.2% (inactive); in [5] it was 92% (inactive); in test [6] (setting [16]), 77.9%; in test [6] (setting [17]), 92%. For the same molecule, the figures for the viability in test [12] and in test [13] were 104% (inactive) and 95.5% (inactive), respectively. For the same molecule, in test [2], the Her2 level was 92.5% (inactive). Further, in test [6] (H69AR cells + 2 uM doxorubicin), the differential viability (reversal) is 14.1% (inactive). Besides, the inhibition is -1.41% (inactive) in test [7], -1.83% (inactive) in test [8] and -0.045% (inactive) in [14]. Moreover, the growth inhibition in test [9] was -9.41% (inactive); in [10] it was 4.4% (inactive). Moreover, the viability increase in test [11] was -2.18% (inactive). For the same molecule, in test [15], the RAM network inhibition is -2.13% (inactive).
Turning to `CC(CCC(=O)Nc1nncs1)C(=O)O` (stereo not given), the viability in test [1] was 124%; in [3] it was 124% (inactive); in test [4] it was 101% (inactive); in test [5], 85.9% (inactive); in test [6] (setting [16]), 86.6%; in test [6] (setting [17]), 85.9%. Moreover, the viability in test [12] is 108% (inactive); in test [13], 95.9% (inactive). Further, the Her2 level in test [2] was 110% (inactive). Besides, the differential viability (reversal) in test [6] (H69AR cells + 2 uM doxorubicin) is -0.74% (inactive). The inhibition in [7] is -3.2% (inactive); in [8] it was 8.33% (inactive); in test [14], 0.135% (inactive). Besides, the growth inhibition is -8.12% (inactive) in [9] and -5.29% (inactive) in [10]. The viability increase in [11] was 0.04% (inactive). Further, the RAM network inhibition in test [15] is -0.05% (inactive).
For `Cc1nnc(N2C(=O)C(O)=C(C(=O)c3ccco3)C2c2ccc(F)cc2)s1` (stereo not given), the viability in test [1] is 99%; in [3], 99% (inactive); in [4] it was 120% (inactive); in [5], 99.6% (inactive); in test [6] (setting [16]), 90.9%; in test [6] (setting [17]), 99.6%. Also, the viability is 106% (inactive) in test [12] and 101% (inactive) in [13]. The Her2 level in [2] is 98.5% (inactive). In addition, the differential viability (reversal) in [6] (H69AR cells + 2 uM doxorubicin) was 8.77% (inactive). Moreover, the inhibition in test [7] is -3.46% (inactive); in test [8] it was 1.67% (inactive); in test [14], 0.21% (inactive). In addition, the growth inhibition in test [9] was -13.9% (inactive); in test [10] it was -28.6% (inactive). The viability increase in [11] is -1.63% (inactive). The RAM network inhibition in [15] was 0.57% (inactive).
Regarding `CCCc1cc(C(=O)Nc2sc(C)c(C)c2C(=O)OCC)no1`, the viability in [1] is 86%; in test [3], 86% (inactive); in test [4], 85.8% (inactive); in [5], 92.6% (inactive); in test [6] (setting [16]) it was 92%; in [6] (setting [17]), 92.6%. The viability in test [12] was 102% (inactive); in test [13], 97.9% (inactive). Moreover, the Her2 level in test [2] is 79% (inactive). Moreover, the differential viability (reversal) in test [6] (H69AR cells + 2 uM doxorubicin) is 0.625% (inactive). Besides, the values for the inhibition in test [7], in test [8] and in test [14] were -1.79% (inactive), 1.17% (inactive) and 3.55% (inactive), respectively. Besides, the growth inhibition is -10.7% (inactive) in [9] and 2.83% (inactive) in test [10]. For the same molecule, the viability increase in test [11] was 2.07% (inactive). For the same molecule, the RAM network inhibition in test [15] was 7.13% (inactive).
On to `Fc1cccc(Nc2ncnc3c2cnn3-c2ccccc2)c1`, for which the viability in [1] is 83.5%; in [3] it was 83.5% (inactive); in test [4], 54.9% (inactive); in test [5] it was 37.9% (active); in test [6] (setting [16]), 69.5%; in test [6] (setting [17]), 37.9%. The results for the viability in [12] and in test [13] were 71.5% (inactive) and 70.2% (inactive), respectively. Also, the Her2 level in test [2] is 70.5% (inactive). The differential viability (reversal) in [6] (H69AR cells + 2 uM doxorubicin) was -31.6% (inactive). Also, the inhibition in test [7] is 2.4% (inactive); in test [8], -1.67% (inactive); in test [14], 0.315% (inactive). The growth inhibition in [9] was -5.18% (inactive); in test [10] it was -6.66% (inactive). Also, in test [11], the viability increase was -5.13% (inactive). Besides, the RAM network inhibition in test [15] was 0.26% (inactive).
Take `CN(C)c1cc(NC(=O)CN2CCOCC2)c2ccccc2n1`: the viability in test [1] is 110%; in test [3] it was 110% (inactive); in test [4], 90.2% (inactive); in test [5], 85.8% (inactive); in test [6] (setting [16]), 85%; in test [6] (setting [17]), 85.8%. The viability is 100% (inactive) in [12] and 99.4% (inactive) in test [13]. In test [2], the Her2 level is 100% (inactive). Further, in test [6] (H69AR cells + 2 uM doxorubicin), the differential viability (reversal) was 0.73% (inactive). In addition, the inhibition was -5.47% (inactive) in test [7], 7.17% (inactive) in test [8] and -0.365% (inactive) in test [14]. Also, the growth inhibition was -12.2% (inactive) in [9] and -11% (inactive) in [10]. The viability increase in test [11] was -1.8% (inactive). Further, the RAM network inhibition in test [15] is 0.06% (inactive).
Consider `C=CCOC(=O)COc1ccc2c(C)c(C)c(=O)oc2c1C`, for which the viability in test [1] is 106%; in [3] it was 106% (inactive); in [4], 97.9% (inactive); in test [5], 125% (inactive); in test [6] (setting [16]), 106%; in [6] (setting [17]), 125%. Also, the viability in test [12] is 101% (inactive); in test [13], 95.9% (inactive). For the same molecule, in test [2], the Her2 level was 92.5% (inactive). Also, the differential viability (reversal) in test [6] (H69AR cells + 2 uM doxorubicin) is 19.5% (inactive). Further, the results for the inhibition in test [7], in test [8] and in test [14] were -0.81% (inactive), -3.49% (inactive) and 1% (inactive), respectively. Further, the growth inhibition in test [9] was -18.3% (inactive); in [10], -15.6% (inactive). For the same molecule, in test [11], the viability increase is 2.23% (inactive). The RAM network inhibition in test [15] was 2.98% (inactive).
`Cc1ccc(C2CC(c3ccc(C)cc3)n3nc(N)nc3N2)cc1` (stereo not given): the viability in test [1] was 95%; in test [3], 95% (inactive); in test [4], 102% (inactive); in test [5], 88.5% (inactive); in test [6] (setting [16]) it was 97.1%; in test [6] (setting [17]) it was 88.5%. The viability was 96.7% (inactive) in test [12] and 93.1% (inactive) in [13]. Also, the Her2 level in test [2] is 109% (inactive). In addition, the differential viability (reversal) in test [6] (H69AR cells + 2 uM doxorubicin) is -8.68% (inactive). The inhibition is -1.79% (inactive) in [7], -1% (inactive) in test [8] and 1.34% (inactive) in [14]. The results for the growth inhibition in [9] and in [10] were 1.83% (inactive) and 12.3% (inactive), respectively. The viability increase in test [11] was -0.92% (inactive). Further, the RAM network inhibition in test [15] is 1.75% (inactive).
Consider `N#Cc1nc(COc2ccccc2Cl)oc1N1CCCCCC1`, for which the viability in [1] is 96.5%; in test [3], 96.5% (inactive); in [4], 79.6% (inactive); in [5], 93.1% (inactive); in [6] (setting [16]), 96.9%; in test [6] (setting [17]), 93.1%. In addition, the viability was 98.7% (inactive) in test [12] and 87.5% (inactive) in test [13]. Moreover, the Her2 level in [2] was 104% (inactive). In test [6] (H69AR cells + 2 uM doxorubicin), the differential viability (reversal) is -3.75% (inactive). Besides, the inhibition is -3.6% (inactive) in test [7], -3.17% (inactive) in test [8] and 2.3% (inactive) in test [14]. Besides, the values for the growth inhibition in test [9] and in test [10] were 7.94% (inactive) and 6.52% (inactive), respectively. In addition, the viability increase in [11] was 2.96% (inactive). Further, the RAM network inhibition in [15] is 5.67% (inactive).
On to `Cc1cc(C)n2nc(SCc3nc4ccccc4[nH]3)nc2n1`, for which the viability is 87.5% in test [1]; 87.5% (inactive) in test [3]; 98.3% (inactive) in test [4]; 95.7% (inactive) in test [5]; 87.2% in test [6] (setting [16]); 95.7% in test [6] (setting [17]). In addition, the viability in test [12] was 91.2% (inactive); in test [13] it was 95.5% (inactive). Further, the Her2 level in test [2] is 81% (inactive). The differential viability (reversal) in [6] (H69AR cells + 2 uM doxorubicin) is 8.56% (inactive). Besides, the results for the inhibition in test [7], in test [8] and in [14] were 2.13% (inactive), 3.28% (inactive) and 1.77% (inactive), respectively. For the same molecule, the growth inhibition is -5.58% (inactive) in test [9] and 15.5% (inactive) in [10]. Also, in test [11], the viability increase is -2.9% (inactive). The RAM network inhibition in test [15] is 1.24% (inactive).
